Out of some 1,300 compounds screened, about 25 (2%) were called active. How the calls were made is not given here. Shown is part of a subset that was picked to be rich in actives.

This assay addresses Estrogen receptor (Homo sapiens) (UniProt P03372). As to the kind of experiment: ERα coactivator peptide binding inhibitors, primary screen, biochemical, LOPAC library, TR-FRET (AID 694).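 Further: receptor was agonist-bound with estradiol present during the assay.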 Particulars: TR-FRET ERalpha-coactivator peptide binding, stronger effect = higher value. (In general: TR-FRET usually uses a lanthanide donor and a delayed reading to cut background.)

Sequence of Estrogen receptor (Homo sapiens) (P03372 whole entry, looked up): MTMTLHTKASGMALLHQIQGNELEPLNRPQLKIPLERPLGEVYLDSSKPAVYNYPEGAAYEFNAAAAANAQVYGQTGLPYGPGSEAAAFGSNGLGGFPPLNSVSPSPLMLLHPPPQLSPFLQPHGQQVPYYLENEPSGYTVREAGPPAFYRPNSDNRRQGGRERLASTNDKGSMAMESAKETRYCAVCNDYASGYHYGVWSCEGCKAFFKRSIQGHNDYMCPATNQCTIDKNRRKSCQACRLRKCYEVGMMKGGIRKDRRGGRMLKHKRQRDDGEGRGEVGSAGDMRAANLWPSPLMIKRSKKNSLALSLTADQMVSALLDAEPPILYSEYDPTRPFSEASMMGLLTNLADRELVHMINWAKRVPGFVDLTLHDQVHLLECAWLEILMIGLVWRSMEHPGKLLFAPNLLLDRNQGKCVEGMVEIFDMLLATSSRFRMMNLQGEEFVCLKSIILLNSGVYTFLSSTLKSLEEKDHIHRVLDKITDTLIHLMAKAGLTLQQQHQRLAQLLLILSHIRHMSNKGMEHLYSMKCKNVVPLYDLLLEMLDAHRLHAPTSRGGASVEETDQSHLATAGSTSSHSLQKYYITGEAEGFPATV

As to `C[C@@H](Oc1ccc(Oc2cnc3ccc(Cl)cc3n2)cc1)C(=O)O`, the inhibition (at 45 µM) is -0.82% (inactive) and the inhibition (inhibition, at 15 µM) was found to be -2.92%.
On the same counts, the results for `CC(C)[C@@H]1NC(=O)[C@H](CCCCN)NC(=O)[C@@H](Cc2c[nH]c3ccccc23)NC(=O)[C@H](Cc2ccc(O)cc2)NC(=O)[C@H](C)N(C)C(=O)[C@H](Cc2ccccc2)NC1=O` are 5.89% (inactive) and -1.62%.
Turning to `Nc1c(S(=O)(=O)O)cc(Nc2ccc(Nc3nc(Cl)nc(Nc4ccc(S(=O)(=O)O)cc4)n3)c(S(=O)(=O)O)c2)c2c1C(=O)c1ccccc1C2=O`, the inhibition (at 45 µM) was 75.2% [fluorescence artefact?] (active) and the inhibition (inhibition, at 15 µM) is 58.5%.
On the same counts, the results for `CN1CCc2cc(Cl)c(O)cc2[C@@H](c2ccccc2)C1` are 1.68% (inactive) and 0.35%.
On the same counts, the results for `Cc1cc(N)c2ccccc2[n+]1CCCCCCCCCC[n+]1c(C)cc(N)c2ccccc21` are 19.8% (inactive) and 30.1%.
Consider `Cn1c(=O)c2[nH]c(C3CCCC3)nc2n(C)c1=O`, for which the inhibition runs as follows: (at 45 µM) 1.28% (inactive); (inhibition, at 15 µM) -1.01%.
For `O=Nc1ccc2oc(=O)ccc2c1`, in that order: 0.4% (inactive) and 0.59%.
On to `CCCn1c(=O)c2[nH]c(-c3ccc(OCC(=O)Nc4ccc(C#N)cc4)cc3)nc2n(CCC)c1=O`, for which the inhibition by setting is: (at 45 µM) 46.8% (inactive); (inhibition, at 15 µM) 8.2%.
On the same counts, the results for `NC[C@@H]1O[C@H](C23CC4CC(CC(C4)C2)C3)Cc2c1ccc(O)c2O` are 6.83% (inactive) and -1.93%.
For `CN(CCOc1ccc(C[C@H](Nc2ccccc2C(=O)c2ccccc2)C(=O)O)cc1)c1ccccn1`, in that order: 2.05% (inactive) and 2.17%.
`O=C(O)Cc1ccc(O)c(O)c1`: the inhibition was 13.3% (inactive) (at 45 µM) and 9.47% (inhibition, at 15 µM).
`CNC(=O)Oc1ccc2c(c1)[C@]1(C)CCN(C)[C@@H]1N2C`: the inhibition by setting is: (at 45 µM) -8.56% (active); (inhibition, at 15 µM) 56.6%.
For `NC(=O)c1cccc(N)c1`, in that order: -6.67% (inactive) and 0.5%.
On the same counts, the results for `COc1ccc(/C=C/C(=O)Nc2ccccc2C(=O)O)cc1OC` are 3.42% (inactive) and 4.38%.
For `N.N.N.N.N.N.N.N.N.N.N.N.N.N.O.O.[Cl-].[Cl-].[Cl-].[Cl-].[Cl-].[Cl-].[Ru+4].[Ru+5].[Ru+5]`, in that order: 100% [fluorescence artefact?] (active) and 99.8%.
Turning to `Cc1nc(N=Nc2ccc(S(=O)(=O)O)cc2S(=O)(=O)O)c(COP(=O)(O)O)c(C=O)c1O`, the inhibition (at 45 µM) was -1.62% (inactive) and the inhibition (inhibition, at 15 µM) worked out at 2.87%.
Regarding `COc1cc(C(O)C(=O)O)ccc1O` (configuration not stated), the inhibition is, setting by setting: (at 45 µM) -7.3% (inactive); (inhibition, at 15 µM) 0.57%.
On to `Nc1nc(Cl)nc2c1ncn2[C@@H]1O[C@H](COP(=O)(O)OP(=O)(O)OP(=O)(O)O)[C@H](O)C1O` (some centres not stated), for which the inhibition (at 45 µM) was -8.59% (inactive) and the inhibition (inhibition, at 15 µM) is -0.94%.
Take `COc1cc2c(cc1O)CC[C@@H]1[C@@H]2CC[C@]2(C)[C@@H](O)CC[C@@H]12`: the inhibition is 1.97% (inactive) (at 45 µM) and 3.36% (inhibition, at 15 µM).
Take `NCCSSCCN`: the inhibition by setting is: (at 45 µM) -10.9% (inactive); (inhibition, at 15 µM) -6.09%.
On the same counts, the results for `C/C=C1\C(=O)CC2C3CCC4=CC(=O)CC[C@]4(C)C3CC[C@]12C` (some centres not stated) are -2.62% (inactive) and -5.45%.
For `Oc1ccc(-c2nc(-c3ccc(F)cc3)c(-c3ccncc3)[nH]2)cc1`, in that order: -3.04% (inactive) and -1.6%.
For `NC(N)=[N+]1CCc2ccccc2C1`, the inhibition by setting is: (at 45 µM) -8.81% (inactive); (inhibition, at 15 µM) 1.64%.
For the compound `OC[C@H]1O[C@@H](n2cnc3c(NC4CCCCC4)ncnc32)[C@H](O)[C@@H]1O`, the inhibition runs as follows: (at 45 µM) -1.41% (inactive); (inhibition, at 15 µM) -1.34%.
For `O=c1[nH]cnc2[nH]ncc12`, in that order: -22.8% (inactive) and -0.71%.
On to `O=S(=O)(c1cccc2c(I)cccc12)N1CCCNCC1`, for which the inhibition is 21.6% (inactive) (at 45 µM) and 3.12% (inhibition, at 15 µM).
On the same counts, the results for `O=[N+]([O-])c1cccc2c(Br)[nH]nc12` are -0.31% (inactive) and -5.48%.
With `COc1cc(C(=O)OCCCN2CCCN(CCCOC(=O)c3cc(OC)c(OC)c(OC)c3)CC2)cc(OC)c1OC`, the inhibition by setting is: (at 45 µM) -2.88% (inactive); (inhibition, at 15 µM) -1.75%.
Turning to `NCCC(=O)NCCc1cnc[nH]1`, the inhibition (at 45 µM) was -9.27% (inactive) and the inhibition (inhibition, at 15 µM) is 2.24%.
Consider `NC(=NCCC[C@H](N)C(=O)O)NO`, for which the inhibition is 3.2% (inactive) (at 45 µM) and 2.74% (inhibition, at 15 µM).
For the compound `O=C(Nc1cc(C(=O)Nc2ccc(S(=O)(=O)O)cc2S(=O)(=O)O)cc(C(=O)Nc2ccc(S(=O)(=O)O)cc2S(=O)(=O)O)c1)Nc1cc(C(=O)Nc2ccc(S(=O)(=O)O)cc2S(=O)(=O)O)cc(C(=O)Nc2ccc(S(=O)(=O)O)cc2S(=O)(=O)O)c1`, the inhibition is, setting by setting: (at 45 µM) 22.9% (inactive); (inhibition, at 15 µM) 17.2%.
On to `N[C@@H](CCCC(=O)O)C(=O)O`, for which the inhibition is -21.2% (active) (at 45 µM) and 50.5% (inhibition, at 15 µM).
For `Nn1nnc2ccccc21`, the inhibition runs as follows: (at 45 µM) -3.33% (inactive); (inhibition, at 15 µM) -2.11%.
As for `CN(C)CCN(Cc1cccs1)c1ccccn1`, the inhibition is, setting by setting: (at 45 µM) 0.3% (inactive); (inhibition, at 15 µM) 3.28%.
In the case of `CCCCCCCCCCCCCCSCC(=O)O`, the inhibition (at 45 µM) is 97.7% [fluorescence artefact?] (active) and the inhibition (inhibition, at 15 µM) is 66.6%.
Take `N=c1nc(N2CCCCC2)cc(N)n1O`: the inhibition runs as follows: (at 45 µM) 2.01% (inactive); (inhibition, at 15 µM) -3.53%.
On the same counts, the results for `COc1ccc2[nH]c(I)c(CCNC(C)=O)c2c1` are -2.05% (inactive) and -4.11%.
On the same counts, the results for `CSC(N)=NCCC[C@H](N)C(=O)O` are 0.58% (inactive) and -0.49%.
For `CN[C@H]1CC[C@@H](c2ccc(Cl)c(Cl)c2)c2ccccc21`, in that order: 4.49% (inactive) and 4.91%.
As for `Cc1nc(N=Nc2cc(S(=O)(=O)O)c3cc([N+](=O)[O-])cc(S(=O)(=O)O)c3c2)c(COP(=O)(O)O)c(C=O)c1O`, the inhibition is, setting by setting: (at 45 µM) 60.6% (inactive); (inhibition, at 15 µM) 46.2%.
Take `Cc1cc(NC(=O)Nc2ccc3c(ccn3C)c2)sn1`: the inhibition is 0.07% (inactive) (at 45 µM) and -2% (inhibition, at 15 µM).

What is called inhibition is the change of the read-out against control, counted positive when it falls.

Source of the values: PubChem BioAssay AID694 (Emory University Molecular Libraries Screening Center, 2007).
